TRPML1 ag – qHTS for Agonists of the Human Mucolipin Transient Receptor Potential 1 (TRPML1); 410,000 tested, 0.12% active; TRPML1-expressing cells, Ca2+ dye fluorescence, FDSS; activation, % (no concentration beside the values); Mucolipin-1 (Homo sapiens), Q9GZU1; in the data active means activation above about 50%; inconclusive means mostly about 30% to 49%
Target sequence (Q9GZU1 whole entry, looked up): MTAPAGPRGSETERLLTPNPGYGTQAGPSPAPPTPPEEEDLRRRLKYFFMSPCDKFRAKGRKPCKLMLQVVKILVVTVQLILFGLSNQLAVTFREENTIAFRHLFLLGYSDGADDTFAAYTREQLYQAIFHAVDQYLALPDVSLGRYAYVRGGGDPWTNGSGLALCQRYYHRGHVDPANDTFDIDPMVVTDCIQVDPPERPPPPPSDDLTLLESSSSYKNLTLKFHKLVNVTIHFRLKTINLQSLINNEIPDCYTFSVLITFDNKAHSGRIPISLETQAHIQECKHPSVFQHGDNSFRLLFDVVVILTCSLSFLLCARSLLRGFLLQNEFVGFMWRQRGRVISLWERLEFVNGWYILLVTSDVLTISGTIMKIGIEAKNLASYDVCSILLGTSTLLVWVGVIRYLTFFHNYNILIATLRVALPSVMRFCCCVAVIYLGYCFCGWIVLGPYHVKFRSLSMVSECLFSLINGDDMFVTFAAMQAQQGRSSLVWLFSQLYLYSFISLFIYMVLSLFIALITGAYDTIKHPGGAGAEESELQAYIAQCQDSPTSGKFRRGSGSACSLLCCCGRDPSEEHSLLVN
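In this qHTS format, compounds were pin-transferred onto Ca8-dye-loaded TRPML1-DL cells induced with Tet overnight, and intracellular Ca2+ fluorescence was recorded kinetically for 110 s after a 10 s baseline. A subsequent 4uM final 54-4 (EC80) addition followed by a second 110 s read served as the antagonist phase.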
Glioma ERSR ind – qHTS for Inducers of the Endoplasmic Reticulum Stress Response (ERSR) in Human Glioma: qHTS; U87-MG GRP78 promoter luciferase reporter, 16 h; Potency, µM, usual class: activators; 420,000 tested, 0.02% active; active means well fitted activation curve with a large enough effect; inconclusive means small, poorly fitted or top-dose-only effect; inactive means no such curve, though single readings can be large or run the other way; further: series mostly up to about 76 µM; nearly all actives have a fitted effect of over 35% in size
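Stably transfected U87-MG glioma cells carrying a GRP78-based luciferase sensor; 16 h compound incubation. Luminescence end-point read 10 min after Bright-Glo addition at room temperature.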
TRPML1 blocker – qHTS for Inhibitors of the Human Mucolipin Transient Receptor Potential 1 (TRPML1); Mucolipin-1 (Homo sapiens), Q9GZU1; TRPML1-inducible cells, Ca2+ dye fluorescence, FDSS; active compounds read low; inhibition of EC80 agonist-evoked calcium signal; activity change, negative = inhibition, % (concentration not given with the values); 390,000 tested, 0.02% active; AID 624415, 2012; in the data active means activity change below about -50%; inconclusive means between about -30% and that limit;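 further: stimulus is agonist 54-4 at its EC80 concentration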
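Calcium fluorescence in TRPML1-DL cells induced overnight with Tet: a 110 s read after compound pin addition, then a 110 s antagonist read after challenge with 54-4 at 4 uM final (EC80).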
TRHR enhancer – qHTS for Small Molecule Agonists and Allosteric Enhancers of Human TRH Receptor: Primary Screen for Enhancers | Thyrotropin-releasing hormone receptor (Homo sapiens), P34981 | TRHR cells, fluo-8 calcium fluorescence, EC20 TRH enhancement | enhancement, % at 2 µM | 360,000 tested, 0.66% active; in the data active means enhancement above about 30%
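TRHR-expressing cells loaded with fluo-8 calcium dye were read kinetically (ex 480/em 530) during compound addition, then stimulated with an EC20 of TRH (10 nM final). Enhancement of the Gq-mediated intracellular calcium response was scored.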
TRHR ag – qHTS for Small Molecule Agonists and Allosteric Enhancers of Human TRH Receptor: Primary Screen for Agonists; activation, % at 2 µM; AID 493084, 2011; 360,000 tested, 0.18% active; Thyrotropin-releasing hormone receptor (Homo sapiens), P34981; TRHR cells, calcium flux fluo-8, FDSS agonist mode; in the data active means activation above about 30%
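Steps: seed TRHR cells overnight; add fluo-8 no-wash Ca dye, RT 30 min–1.5 h; record 10 s baseline; pin-transfer compounds; monitor fluorescence 1 cycle/s for the agonist window. Calcium increases flag candidate agonists.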
Of the large screens only hits and unclear results are named; the others gave an inactive call. Rows were chosen to be rich in hits. Some 0.8% of all compounds tested hit in one or more screens of this group.

COc1ccccc1CCc1nc2ccccc2n1C1CCN(C(=O)c2cc(C)nn2C)CC1	none (no result: TRPML1 ag, TRPML1 blocker, TRHR enhancer, TRHR ag)
C[N+]1(C)CCC(OC(=O)CC(O)(c2ccccc2)C2CCCC2)C1 (configuration not stated)	none (no result: TRPML1 ag, TRPML1 blocker, TRHR enhancer, TRHR ag)
Cc1cnc(CNC(=O)c2c3n(c(C)cc2=O)-c2ccccc2SC(c2ccsc2)C3)cn1 (configuration not stated)	none (no result: TRPML1 ag, TRPML1 blocker, TRHR enhancer, TRHR ag)
CCOc1ccc(C(=O)Nc2c(C(=O)c3ccccc3)oc3ccccc23)cc1	TRHR ag 32 (no result: Glioma ERSR ind)
O=S(=O)(Nc1cccc2cccnc12)c1ccc(S(=O)(=O)N2CCCC2)cc1	TRPML1 ag 66, Glioma ERSR ind inconclusive
CCC1CN(CCNC(=O)c2cc(C)nn2CC)Cc2cc(OC)ccc2O1 (configuration not stated)	none (no result: TRPML1 ag, TRPML1 blocker, TRHR enhancer, TRHR ag)
COc1cccc(CNS(=O)(=O)c2cc3c4c(c2)CCC(=O)N4CCC3)c1	none
CC(=O)c1ccc(-n2c(C)c(C(C)=O)c3cc(O)ccc32)cc1	none
COc1ccc(C2CC(c3ccccc3)=NN2C(=O)CCC(=O)O)cc1 (configuration not stated)	TRHR enhancer 33
CCn1cc(C(=O)NC(C)C2CC3CCC2C3)cn1 (configuration not stated)	TRHR enhancer 31
O=c1c(O)c(-c2cccs2)oc2ccccc12	TRPML1 ag 55, TRHR ag 107
COc1cccc(CNc2nnnn2C)c1OC	none
Nc1c(C(=O)NCc2ccccc2)nnn1Cc1ccccc1	TRHR enhancer 34
N#Cc1c(C(F)(F)F)cc(-c2cccs2)nc1SCC(=O)Nc1cccc(Cl)c1	none
CCn1c(SCC(=O)Nc2sc(C)c(C)c2C#N)nnc1C(C)C	TRHR enhancer 31
COc1ccc(Nc2ccc(N3C(=O)CCCC3=O)cc2[N+](=O)[O-])cc1OC	none
Cc1[nH]c2c(Br)cccc2c1[C@H]1[C@@H](CC#N)C1(C)C	TRHR enhancer 32
O=C(c1cnn(-c2nccc(-c3ccccc3C(F)(F)F)n2)c1C1CC1)N1CCN(CCO)CC1	none (no result: TRPML1 ag, TRPML1 blocker, TRHR enhancer, TRHR ag)
O=C(CSC(=S)N1CCCC1)Nc1ncc(Cl)cc1Cl	TRHR enhancer 31
CN1\C(=C/C=C/C=C/C=[N+](C)C)C(C)(C)c2ccccc21	TRPML1 ag 86, TRHR enhancer 47, TRHR ag 142
OCCCNCc1cc2ccc(F)cc2nc1N1CCN(c2cccc(Cl)c2)CC1	none (no result: TRPML1 ag, TRPML1 blocker, TRHR enhancer, TRHR ag)
O=C1CCCN1CCCNc1nc(NCc2cccs2)nc2ccsc12	TRPML1 ag 57 (no result: TRPML1 blocker, TRHR enhancer, TRHR ag)
NC(=O)CC(NC(=O)Cc1ccc(Br)cc1)c1ccc(N2CCCCCCC2)c([N+](=O)[O-])c1 (configuration not stated)	none
COc1ccc(C2CC(c3ccccc3)=NN2C(=O)COC(=O)c2cc(S(=O)(=O)N3CCOCC3)ccc2Cl)cc1 (configuration not stated)	TRHR enhancer 40
CCC(Sc1nc2ncccc2[nH]1)C(=O)NC1CCC(C)CC1 (configuration not stated)	none
COc1cccc(CNC(=O)c2c(OC)cc(=O)n3c2CCN(C(=O)C2CC=CCC2)CC3)c1 (configuration not stated)	none (no result: TRPML1 ag, TRPML1 blocker, TRHR enhancer, TRHR ag)
COC(=O)c1ccc(C)cc1C1CN=NC12Cc1cc(C)ccc1C2=O (configuration not stated)	TRPML1 ag 95 (no result: TRHR enhancer, TRHR ag)
COc1ccc(C2(c3ccc(OC)cc3)NC(=O)N(CC(=O)Nc3ccccc3C(F)(F)F)C2=O)cc1	none
COc1ccc(-c2cc(C(=O)NCCc3ccccc3)c3cc(C(C)C)ccc3n2)cc1	none
COc1ccc(OCCOCCOc2ccc(C)cc2[N+](=O)[O-])cc1	none
C=C(c1ccc2ccccc2n1)c1cccs1	none (no result: TRPML1 blocker, TRHR enhancer, TRHR ag)
O=C(Nc1cccc(-c2ccc(F)cc2)c1)C1CCCN(C(=O)c2cscn2)C1 (configuration not stated)	none
O=CN1CCN(C(=S)NC(=O)c2ccc(Cl)cc2)CC1	TRHR enhancer 39
N#Cc1c(C(F)(F)F)cc(-c2cccs2)nc1SCC(=O)Nc1cccc(Br)c1	TRHR ag 30
COc1ccccc1C1CC(c2cccc(NS(C)(=O)=O)c2)=NN1S(=O)(=O)c1ccccc1 (configuration not stated)	TRHR enhancer 31
CC(=O)N1N=C2/C(=C/c3ccccc3)CCCC2C1c1ccccc1 (configuration not stated)	TRHR enhancer 31
Nc1c(C(=O)Nc2cccc(Cl)c2)sc2nc3c(cc12)CN(Cc1ccccc1)CC3	TRHR enhancer 33 (no result: Glioma ERSR ind)
CC(NC(=O)C1CCOCC1)c1nnc2n1CCN(Cc1ccc3ccccc3c1)CC2 (configuration not stated)	none (no result: TRPML1 ag, TRPML1 blocker, TRHR enhancer, TRHR ag)
COc1ccc(C2CC(c3ccccc3)=NN2C(=O)COC(=O)c2cccnc2)cc1 (configuration not stated)	TRHR enhancer 37
COc1ccc(C(=O)NNC(=S)NC(=O)C(C)(C)C)cc1	TRPML1 ag 51, Glioma ERSR ind inconclusive, TRHR ag 79
COc1ccc(NS(=O)(=O)c2c(C(=O)N3CCCCCC3)c(C)n(C)c2C)cc1OC	none
COc1ccc(C(=O)N/N=C/c2sc3ccccc3c2O)cc1	none
COc1ccc(S(=O)(=O)NNC(N)=S)cc1	TRHR enhancer 31
COc1cc(=O)n2c(c1C(=O)NCc1nccs1)CCN(Cc1ccccc1F)CC2	none (no result: TRPML1 ag, TRPML1 blocker, TRHR enhancer, TRHR ag)
COc1ccc(CN(C(=O)c2nsc(Cl)c2Cl)C(C(=O)NC2CCCCC2)c2ccc(OC)cc2)cc1 (configuration not stated)	none
C/C=N/NC(=O)CCNC(=O)c1ccccc1	TRHR enhancer 33
O=C(CCNC(=O)c1ccccc1)N/N=C/c1ccc([N+](=O)[O-])cc1	none
CN1CCN(C(=O)c2ccc(CSc3ccc(Cl)cc3)cc2)CC1	none
COc1ccc(CN2CCC3(CC2)c2ccccc2[C@@H](NC(=O)c2ccsc2)[C@@H]3OC)cc1O	none (no result: TRPML1 ag, TRPML1 blocker, TRHR enhancer, TRHR ag)
Nc1nc(SCC(=O)N2CCCC2)[nH]c(=O)c1-c1ccccc1	none
CC(C)(C)n1ncc2c(=O)n(Cc3ccc(Cl)cc3C(F)(F)F)cnc21	none (no result: TRHR enhancer, TRHR ag)
O=C(NNC(=S)NC(=O)C12CC3CC(CC(C3)C1)C2)c1ccncc1	TRPML1 ag inconclusive, TRHR ag 36
CC(C)(C)C(=O)NC(=S)NNC(=O)c1sc2ccccc2c1Cl	TRPML1 ag 71
CCN1/C(=C/C=C/C=C/C=C/c2sc3ccccc3[n+]2CC)Sc2ccccc21	TRHR enhancer 32
COc1ccc(C(=O)NCc2cc(C)nc3ccccc23)cc1OC	none

Assay outcomes as filed in PubChem.
